Laboratory results: PubChem BioAssay (NCI)
Compounds without any hit were thinned out: in the full panel of roughly 83,000, 20% have a hit.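 96-well plates, one dose, 48 hours. Percent growth reported; active if below 10.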 Calls of active or inactive are those of the source.

Experiments:
Assay in all cases: NCI-60 one-dose screen, 48 h (100 = growth as untreated, 0 = no growth, -100 = all killed)
Details in all cases: 10 µM unless noted
[1] = tested on: HCT-15 colon
[2] = tested on: HT29 colon
[3] = tested on: SNB-75 CNS
[4] = tested on: SNB-19 CNS
[5] = tested on: U251 CNS
[6] = tested on: PC-3 prostate
[7] = tested on: SK-MEL-5 melanoma
[8] = tested on: UACC-62 melanoma
[9] = tested on: LOX IMVI melanoma
[10] = tested on: SK-MEL-28 melanoma

Measured: growth

COc1ccc(C(=O)c2cc3c(N)c(C(=O)Nc4ccc(C)cc4)sc3nc2C)cc1
inactive: [1] 11.5% | [4] 28.9% | [5] 19.2% | [6] 25.1% | [8] 30.6% | [9] 39.2% | [10] 54%
active: [2] 9.18% | [3] -2.41% | [7] 6.93%

O=C(CN1CCOCC1)Nc1nc(-c2cc3ccccc3oc2=O)cs1
inactive: [1] 104% | [2] 103% | [3] 82.2% | [4] 101% | [5] 98.7% | [6] 97.5% | [7] 99.2% | [8] 92.5% | [9] 95.6% | [10] 104%

NC(Cc1ccc(O)c([N+](=O)[O-])c1)C(=O)O (stereo not given)
inactive: [1] 98.5% | [2] 99.1% | [3] 97.2% | [4] 105% | [5] 97.2% | [6] 90.5% | [7] 105% | [8] 103% | [9] 94.3% | [10] 99.9%

COc1cc(OC)c(NC(=O)c2cc3ccccc3cc2O)cc1Cl
active: [6] -0.247% | [8] 3.04%
inactive: [1] 48.5% | [2] 101% | [3] 86.9% | [4] 51% | [5] 17.7% | [7] 51.4% | [9] 24.2% | [10] 53.6%

COc1ccc(-c2nn(-c3cccc(Cl)c3)cc2-c2cc(-c3ccc(Br)cc3)nc(N)n2)cc1
inactive: [1] 81.4% | [2] 86% | [3] 96.9% | [4] 95.2% | [5] 97.5% | [6] 80% | [7] 94.6% | [8] 85% | [9] 98.7% | [10] 103%

Cc1cn(-c2cc(NC(=O)c3cccc(C#Cc4cccc5[nH]nc(N)c45)c3)cc(C(F)(F)F)c2)cn1
inactive: [1] 25.8% | [2] 18.4% | [3] 48.1% | [4] 55.5% | [5] 43.7% | [6] 20.9% | [7] 34.5% | [10] 23.5%
active: [8] 5.82% | [9] 7.02%

CCOC(=O)n1ccn(C)c1=S
inactive: [1] 104% | [2] 96.2% | [3] 104% | [4] 110% | [5] 100% | [6] 91% | [7] 109% | [8] 108% | [9] 105% | [10] 108%

COc1ccccc1CNc1c2ccccc2nc2ccccc12
inactive: [1] 26% | [2] 17.7% | [3] 63.5% | [4] 35.8% | [5] 38.6% | [6] 43.2% | [7] 59.2% | [8] 60.5% | [9] 18.9% | [10] 80%

CCNCCNc1cc(C2CCCCC2)c(C#N)c2nc3ccccc3n12
active: [2] -50% | [3] -26% | [5] -37.7% | [7] -55.1% | [8] -62% | [9] -94.8% | [10] -73.1%
inactive: [1] 16.7% | [4] 42.9% | [6] 40.2%

CCN1C(=S)N(c2ccccc2)C2C1NN=c1s/c(=C3\C(=O)N(C(C)C)c4ccccc43)c(=O)n12 (stereo not given)
inactive: [1] 93.3% | [2] 69.6% | [3] 61% | [4] 81.9% | [5] 64.6% | [6] 79.3% | [7] 92.1% | [8] 83.5% | [9] 47.5% | [10] 102%

COC(=O)Nc1nc2ccc(S(=O)c3ccccc3)cc2[nH]1 (stereo not given)
inactive: [1] 45.6% | [2] 16.9% | [3] 73.2% | [4] 74.9% | [5] 60.2% | [6] 67.4% | [7] 42.5% | [8] 52.4% | [9] 64.8% | [10] 72.8%

O=C(N/N=C/c1ccc(Cl)cc1)c1[nH]c2ccc(Cl)cc2c1-c1ccccc1
inactive: [1] 11.2% | [2] 19.4% | [3] 70.5% | [4] 15.1% | [5] 10.4% | [6] 17.2% | [8] 30.7% | [9] 19% | [10] 93.3%
active: [7] -36.6%

CN(C)Cc1ccc(O)c(C(=O)O)c1
inactive: [1] 107% | [2] 107% | [3] 108% | [4] 109% | [5] 93.3% | [6] 105% | [7] 108% | [8] 104% | [9] 99.4% | [10] 119%

Cn1cc(C(=O)c2nc(-c3c[nH]c4ccccc34)no2)c2cc(F)ccc21
active: [2] 8.8%
inactive: [1] 33.2% | [3] 27.4% | [4] 38.8% | [5] 28.5% | [6] 41.9% | [7] 25.3% | [8] 31.7% | [9] 39.5% | [10] 64.6%

CCOC(=O)c1cc(C)n(-c2ccc(C(=O)O)cc2)c1C
inactive: [1] 24.8% | [2] 37.8% | [3] 130% | [4] 94.5% | [5] 96.3% | [6] 83.3% | [7] 92% | [8] 86.7% | [9] 80.2% | [10] 127%

NS(=O)(=O)c1ccccc1NC(=O)Nc1nc2ccccc2s1
inactive: [1] 100% | [2] 98.2% | [3] 86.9% | [4] 98% | [5] 99.1% | [6] 97.8% | [7] 99.8% | [8] 101% | [9] 91.8% | [10] 103%

O=C(Nc1nc2ccccc2s1)c1ccc(F)cc1
inactive: [1] 85.5% | [2] 108% | [3] 96.7% | [4] 126% | [5] 99.7% | [6] 96.6% | [7] 91.3% | [8] 89.5% | [9] 101% | [10] 114%

CCOC(=O)c1c(C(=O)c2cn(C)c3ccc(Br)cc23)c(-c2cn(C)c3ccc(Br)cc23)n(NC(=O)OC(C)(C)C)c1C
active: [3] -27.3% [100 µM]
inactive: [1] 89% [100 µM] | [2] 90.5% [100 µM] | [4] 50.8% [100 µM] | [5] 60.7% [100 µM] | [6] 61.8% [100 µM] | [7] 90.6% [100 µM] | [8] 65.7% [100 µM] | [9] 78% [100 µM] | [10] 107% [100 µM]

C=C1CC[C@@H]2[C@](C)(COC(C)=O)[C@H](OC(C)=O)CC[C@@]2(C)[C@@H]1CC(Nc1ccc(S(=O)(=O)Nc2ncccn2)cc1)C1=CCOC1=O (stereo not given in full)
inactive: [3] 25.6% | [4] 36.7% | [6] 15.1% | [7] 24.1%
active: [1] -51.4% | [2] -48.6% | [5] -19% | [8] 3.93% | [9] -79.8% | [10] -17.7%

CCN1C(=O)N(CC)C2C1NN=c1s/c(=C\c3ccccc3F)c(=O)n12 (stereo not given)
inactive: [3] 10.8% | [4] 31% | [6] 25.1% | [8] 34.4% | [9] 15.8% | [10] 61.2%
active: [1] 8.45% | [2] 1.76% | [5] 1.71% | [7] -21.1%

O=C(Nn1c2c(sc1=NC1CC1)C(=O)c1ccccc1C2=O)c1cc2ccc1CCc1ccc(cc1)CC2
inactive: [2] 108% | [4] 33.7% | [5] 32.6% | [6] 30.7% | [10] 40.2%
active: [1] 2.79% | [3] -10.4% | [7] -77.6% | [8] -12.4% | [9] 0.512%

COC(=O)/C=C1/SC(=Nc2ccc(C(F)(F)F)cc2)N(CCc2c[nH]c3ccc(O)cc23)C1=O
active: [1] 3.12% | [2] -49.9% | [3] -3.46% | [4] -2.49% | [5] -37.7% | [6] -33.8% | [7] -61.9% | [8] -53.6% | [9] -60% | [10] -29.5%

Cn1c(=O)c2nc(/C=C/c3ccccc3)c(=O)[nH]c2n(C)c1=S
inactive: [1] 102% | [2] 109% | [3] 105% | [4] 105% | [5] 108% | [6] 102% | [7] 102% | [8] 92.4% | [9] 101% | [10] 111%

Cc1ccc(-c2nc(N3CCCNCC3)c3oc(-c4ccc(C)cc4)nc3n2)cc1
inactive: [3] 97.7% | [4] 58.2% | [7] 88.1% | [8] 92% | [10] 89.8%
active: [1] -72.9% | [2] -87.1% | [5] -92.4% | [6] -89.5% | [9] -79.3%

C=C(C)[C@@H]1CC[C@]2(C(=O)O)CC[C@]3(C)[C@H](CC[C@@H]4[C@@]5(C)CCC(NC(=O)c6cccc(OC(C)=O)c6OC(C)=O)C(C)(C)[C@@H]5CC[C@]43C)[C@@H]12 (stereo not given in full)
inactive: [3] 12.5% | [4] 26% | [6] 17.6% | [10] 12%
active: [1] 6.94% | [2] 8.01% | [5] 9.78% | [7] -81.7% | [8] -38.3% | [9] -74.1%
